Shown are actives, neighbours in structure and some others; about 2.7% of the full set was active somewhere.
TMEM16A inh = blocks the mouse calcium-activated chloride channel TMEM16A | Q8BHY3 | AID 588511 | HEK293 TMEM16A/YFP iodide influx fluorescence, ionomycin | normalized B-score (activity score, 25-100; higher = stronger inhibition) at 10 µM | 310,000 tested, 1.2% active;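 active = ratio plate-corrected score three or more library SD toward inhibition, starting fluorescence score within five deviations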;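 also: score derived from kinetic fluorescence span divided by baseline fluorescence per well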
IDE cell activ = boosts human insulin-degrading enzyme activity in HEK cells. P14735. activation, % at 5.96 µM. AID 493087. 340,000 tested, 0.073% active. FAbeta-B cleavage, fluorescence polarization; 0% vehicle, 100% cell-free pure enzyme wells;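 active = activation above the mean of all tested compounds plus 3 SD, set per screening campaign, cut at about 17% in these data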
Target sequence (P14735 whole entry, looked up): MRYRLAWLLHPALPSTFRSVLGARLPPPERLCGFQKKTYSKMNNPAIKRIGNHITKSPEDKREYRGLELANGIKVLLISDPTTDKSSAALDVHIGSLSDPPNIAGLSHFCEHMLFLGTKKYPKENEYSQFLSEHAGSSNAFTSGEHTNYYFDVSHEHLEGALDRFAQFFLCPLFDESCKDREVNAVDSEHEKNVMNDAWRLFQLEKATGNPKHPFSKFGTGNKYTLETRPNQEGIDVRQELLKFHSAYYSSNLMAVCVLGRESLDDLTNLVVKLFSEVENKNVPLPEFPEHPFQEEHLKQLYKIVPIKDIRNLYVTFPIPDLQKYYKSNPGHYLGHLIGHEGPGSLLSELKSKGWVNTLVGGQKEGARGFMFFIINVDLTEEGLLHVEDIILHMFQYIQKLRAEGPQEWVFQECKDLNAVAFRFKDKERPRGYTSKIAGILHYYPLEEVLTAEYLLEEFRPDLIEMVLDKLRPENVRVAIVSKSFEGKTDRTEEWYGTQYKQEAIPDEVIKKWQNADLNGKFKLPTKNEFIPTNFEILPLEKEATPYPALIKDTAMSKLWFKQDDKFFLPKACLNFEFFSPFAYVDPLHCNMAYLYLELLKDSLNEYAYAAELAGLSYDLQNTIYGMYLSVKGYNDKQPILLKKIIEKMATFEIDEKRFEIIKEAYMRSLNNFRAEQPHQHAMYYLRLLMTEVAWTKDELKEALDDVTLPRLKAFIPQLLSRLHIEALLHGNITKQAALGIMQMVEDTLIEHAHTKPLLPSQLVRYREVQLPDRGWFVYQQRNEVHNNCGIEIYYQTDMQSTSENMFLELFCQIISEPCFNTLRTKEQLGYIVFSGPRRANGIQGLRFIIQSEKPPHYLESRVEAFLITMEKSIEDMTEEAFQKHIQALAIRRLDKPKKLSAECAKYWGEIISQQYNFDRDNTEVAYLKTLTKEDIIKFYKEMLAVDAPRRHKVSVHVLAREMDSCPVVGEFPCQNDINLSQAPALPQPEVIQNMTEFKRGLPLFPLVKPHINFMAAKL
IDE cell inh = inhibits human insulin-degrading enzyme in HEK cells. P14735. FAbetaB cleavage, fluorescence polarization. inhibition, % at 5.59 µM. 320,000 tested, 0.41% active. AID 434962;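 active = percent inhibition above the average of all tested compounds plus 3 SD, set per screening campaign, cut at about 16% in these data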;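 also: IDE supplied by intact live HEK cells; FP after avidin binding of uncleaved biotin substrate so inhibition keeps polarization high; 0% = DMSO wells and 100% = 60 µM reference IDE inhibitor Ii1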
CHT block = human CHT choline transport inhibition; Q9GZV3; 310,000 tested, 0.86% active; AID 488975; B-score at 10 µM; CHT-expressing cells, membrane potential dye, choline response; stronger effect = lower value;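 active = B-score over 3 SD under the library average, and starting fluorescence ratio not unusually high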;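 also: choline stimulus applied at its EC90 after an EC20 pre-addition; B-score computed on integrated fluorescence ratio after choline addition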
ANO1 activ = activates or potentiates the mouse TMEM16A chloride channel | Q8BHY3 | B-score at 10 µM | 340,000 tested, 0.3% active | HEK293 TMEM16A/YFP-H148Q/I152L, iodide quench fluorescence; stronger effect = lower value;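 active = fluorescence-ratio B-score plate-corrected deviation score at least 3 library SD below zero, with starting fluorescence score within 5 deviations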;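 also: channel opened by trigger with iodide after compound preincubation; score built on the fluorescence ratio of max minus min over baseline; more negative score means more quench and so TMEM16A activation or potentiation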
CHT allo act = allosteric activators of human choline transporter CHT; CHT-expressing cells, membrane potential dye, choline EC20; stronger effect = higher value; LV-AA mutant CHT in HEK293 cells; B-score at 10 µM; 310,000 tested, 0.49% active; AID 488977;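 active = initial fluorescence not abnormally high and integrated response B-score, plate-corrected, over 3 SD above library mean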
CHT inh conf = human CHT inhibition, confirmatory screen. shares compounds with CHT block. CHT-expressing cells, choline membrane potential dye; LV-to-AA substituted CHT, HEK293 cells. CHT activity remaining % of control (stronger effect = lower value), % at 10 µM. AID 493221. 2,400 tested, 70% active;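 active = choline transporter activity left, mean of duplicates at 10 µM, below buffer-only control mean minus 3 SD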;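 also: depolarization triggered by choline at its EC90 following an EC20 pre-addition; 0% = hemicholinium-3 full block and 100% = buffer-only control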
HEK293 MPD ctr = activity in parental HEK293 cells lacking CHT | membrane potential ratio readout (active if shifted either direction beyond buffer ±3SD; no single direction) at 10 µM | membrane potential dye, choline response; active = decrease or increase beyond buffer ±3SD | shares compounds with CHT block | AID 493222 | 2,400 tested, 4% active;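 also: parental cells lack the transporter so any hit is non-specific; ratio is peak minus trough fluorescence over baseline after EC90 choline challenge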
* marks the source's active call; other numbers are inactive results; i = inactive; / = no result given.

SMILES	TMEM16A inh	IDE cell activ	IDE cell inh	CHT block	ANO1 activ	CHT allo act	CHT inh conf	HEK293 MPD ctr
CC1CCCCC1NC(=O)c1ccc(S(=O)(=O)N2CCCC2)cc1 (configuration not stated)	i	-1	3	-5.4*	i	i	7.2%*	i
Cc1oc(-c2cccc(Cl)c2)nc1CN1CCC(C(=O)NCc2ccco2)CC1	i	0	3	i	i	i	/	/
CSc1ccccc1C(=O)NCCS(=O)(=O)N1CCN(c2ccc(F)cc2)CC1	i	-3	0	-5.3*	i	i	38%*	i
O=C(COC(=O)c1ccco1)NC(c1ccccc1)c1ccccc1	i	0	2	-14*	i	i	i	i
Cc1ccc(-n2cc(CN3CCN(Cc4nccn4C)CC3)c(-c3cccc(C)c3)n2)cc1	i	-2	5	-5.6*	i	i	27%*	i
O=C(N/N=C/c1ccccc1)c1ccc(N2CCCC2=O)cc1	i	1	2	i	i	i	/	/
Cc1cccc(C(=O)OCC(=O)N(CC(C)C)c2c(N)n(Cc3ccccc3)c(=O)[nH]c2=O)c1C	/	-1	/	/	i	/	/	/
COc1ccc(CN=C(Nc2ccccc2)SC2CC(=O)N(C)C2=O)cc1 (configuration not stated)	i	2	2	-5.5*	i	i	i	i
COc1ccc(S(=O)(=O)Nc2ccccc2C(=O)N2CCOCC2)cc1C	i	-2	-2	i	i	i	/	/
Cc1cc(C)cc(NS(=O)(=O)c2cnc(Cl)c(Cl)c2)c1	i	1	-5	-8*	i	i	52%*	i
O=[N+]([O-])c1cc(NS(=O)(=O)c2ccc(Cl)nc2)ccc1Cl	i	0	-2	-6.2*	i	i	42%*	i
CC(NC(=O)CN(c1cccc(C(F)(F)F)c1)S(=O)(=O)c1ccc(Cl)c([N+](=O)[O-])c1)c1ccccc1 (configuration not stated)	i	4	7	-6.2*	i	i	i	i
CCOCCCn1c(=S)[nH]c2cc(C(=O)N3CCN(C4CCCCC4)CC3)ccc2c1=O	i	-2	-4	-5.1*	i	i	57%*	i
CCN(C(=O)COC(=O)c1n[nH]c2ccccc12)c1ccccc1	/	3	0	/	i	/	/	/
Fc1ccccc1CNC(=S)NCc1ccc(Cl)cc1	i	0	3	i	i	i	/	/
COc1cc(N(C)C)c([N+](=O)[O-])cc1C(=O)NC(C)CNc1ccc([N+](=O)[O-])cc1Cl (configuration not stated)	i	1	5	-5.6*	i	i	i	i
CC(C)c1ccc(NS(=O)(=O)c2ccc(Cl)nc2)cc1	i	0	2	i	i	i	/	/
COc1ccc(CNC(=O)C(c2ccco2)N(Cc2ccccc2)C(=O)Cc2cccs2)cc1 (configuration not stated)	i	4	1	i	i	i	/	/
CC1CC(C)CN(S(=O)(=O)c2ccc(C(=O)Nc3nnc(-c4cccs4)o3)cc2)C1 (configuration not stated)	i	4	3	i	i	i	/	/
O=[N+]([O-])c1ccc(O)c(C2=NNC(c3ccccc3F)C2)c1 (configuration not stated)	100*	6	4	-10*	i	i	20%*	i
Cc1ccc(-c2nc3c(Cl)cc(Cl)cc3c(=O)n2O)cc1	100*	3	4	-5.5*	i	i	46%*	i
COc1ccccc1CNC(=O)C(Cc1ccccc1)NC(=O)c1ccccc1 (configuration not stated)	/	4	-4	/	i	/	/	/
CCOC(=O)c1cc(NC(=O)c2ccoc2C)cc(C(=O)OCC)c1	i	6	-4	-6.1*	i	i	40%*	i
Cc1occc1C(=O)NNS(=O)(=O)c1ccc(Cl)cc1	i	4	5	-5.4*	i	i	27%*	i
COc1ccnc(N2CCN(c3ccccc3)CC2)c1C#N	i	2	-2	-8.3*	i	i	i	i
SMILES	TMEM16A inh	IDE cell activ	IDE cell inh	CHT block	ANO1 activ	CHT allo act	CHT inh conf	HEK293 MPD ctr
CC(=O)c1ccc(N2CCN(C(=O)C3CCCN(c4ncnc5c4nc4n5CCCCC4)C3)CC2)cc1 (configuration not stated)	i	-1	2	-5.9*	i	i	32%*	i
CC(C)[C@H]1C(=O)Nc2ccccc2N1C(=O)N[C@@H](Cc1ccccc1)C(=O)N[C@H](Cc1ccccc1)C(=O)O	i	6	-2	-7.2*	i	i	i	i
Cc1cc(NCCCO)n2c(nc3ccccc32)c1C#N	i	5	-4	i	i	i	/	/
CN(C)C(=O)N1CCN(S(=O)(=O)c2ccc3ccccc3c2)CC1	i	5	3	-6.7*	i	i	5.6%*	i
CCOC(=O)Cn1nnc(-c2ccccc2)n1	i	2	-2	i	i	i	/	/
CCCCOC(=O)c1ccc(NC(=O)c2cc(Cl)c(Cl)cc2C(=O)O)cc1	i	1	-6	-5.3*	i	i	61%*	i
COc1ccc(OC)c(C2c3[nH]c4ccccc4c3C[C@H]3C(=O)N(CCCOC(C)C)CC(=O)N23)c1 (some centres not stated)	i	1	-1	i	i	i	/	/
CCNC(=S)N(CCCN(C)C)Cc1cc2cc3c(cc2[nH]c1=O)OCCO3	i	6	0	i	i	i	/	/
COc1ccc(NS(=O)(=O)c2cccc(C(=O)NNC(=O)CNC(=O)c3ccccc3F)c2)cc1	i	0	4	i	i	i	/	/
COc1ccc(N2CCN(c3cc(C)c4ccc(C)cc4n3)CC2)cc1	i	1	7	i	i	i	/	/
COc1ccc(C(=O)CSc2nnc(-c3ccco3)n2C)cc1	i	-4	5	-5.4*	i	i	i	i
O=C(COC(=O)CNC(=O)c1ccccc1F)NC12CC3CC(CC(C3)C1)C2	/	2	-1	/	i	/	/	/
COc1ccccc1C(=O)COC(=O)Cn1nc(C)c([N+](=O)[O-])c1C	i	1	-3	i	i	i	/	/
COc1ccc(C(=O)N2CCN(C(=O)C3COc4ccccc4O3)CC2)cc1 (configuration not stated)	i	-7	8	i	i	i	/	/
COc1c(/C=C2\SC(=Nc3ccccc3Cl)NC2=O)cccc1[N+](=O)[O-]	i	3	6	i	i	i	/	/
CCn1c(SCC(=O)Nc2ccc(OC)cc2)nc2nc3c(cc2c1=O)COC(C)(C)C3	i	/	-1	-5*	i	i	i	i
CC(OC(=O)c1cc2sccc2n1C)C(=O)NC(C)(C)C (configuration not stated)	i	5	2	-9.2*	i	i	59%*	i

Screens (PubChem)
